Inconclusive results are not listed. More than one record can exist for a structure, and the calls need not agree. The source made the active and inactive calls. Unless noted, calls come from the whole dose curve. Bridge positions count the residues as written; N and C are the ends. Square brackets hold non-standard residues; d marks the D form. Peptide text beside a SMILES is read from it. * marks the point of attachment. Octanoyl(6-Me) = CCC(C)CCCCC(=O)*; Dab = NCC[CH](N)C(=O)O

This note sets out measurements from PubChem BioAssay (NCATS).

Assay [1] has as its target Peroxisome proliferator-activated receptor delta (Homo sapiens) (UniProt Q03181). The experiment in a line: qHTS assay for small molecule agonists of peroxisome proliferator-activated receptor delta signaling (AID 588534).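 Note: 0% = DMSO basal wells and 100% = positive control agonist at 10 µM.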 An outline of the steps: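 EC50 and efficacy values derive from Hill fits of a concentration series in a beta-lactamase reporter cell assay. Exposure is 18 hrs at 37 C, with CCF4 fluorescence as the readout.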

Assay [2] can be described thus: Primary qHTS for inhibitors of SARS-S pseudo-typed particle cell entry (AID 1479145). For activity change, negative = inhibition: % is set by controls: 0 for no effect and ±100 for the full control effect. Note: nearly all actives have a fitted effect of over 45% in size. To be noted: outcome: dose series up to 57.1 µM unless noted. (In general: qHTS replaces the single test concentration by a dilution series.)
Assay [3] can be described thus: Primary qHTS for Huh7 cytotoxicity: counterscreen for inhibitors of MERS-S pseudotyped particle cell entry (AID 1479147). To be noted: outcome: dose series up to 57.1 µM unless noted.
A short description of assay [4]: Primary qHTS for inhibitors of MERS-S pseudo-typed particle cell entry (AID 1479149). Note: nearly all actives have a fitted effect of over 60% in size. To be noted: outcome: dose series up to 57.1 µM unless noted.
A short description of assay [5]: Primary qHTS for Vero E6 cytotoxicity: counterscreen for inhibitors of SARS-S pseudo-typed particle cell entry (AID 1479150). The conditions noted are these: outcome: dose series up to 57.1 µM unless noted.
A short description of assay [6]: Cytotoxicity counterscreen for inhibitors of SARS-CoV-2 cell entry (AID 1645845). Note: nearly all actives have a fitted effect of over 50% in size. The conditions noted are these: outcome: dose series up to 57.1 µM unless noted. An outline of the steps: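 Counterscreen run in the same HEK293-ACE2 line as the pseudotyped-particle entry assay, without particles. Viability after 48 h at 37 C was read as ATP luminescence, scaled between cell-containing and cell-free wells.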
(A counterscreen serves to expose hits that act by an unwanted route or on another target.)

Assay [7] in a line: Primary qHTS to identify inhibitors of SARS-CoV-2 cell entry (AID 1645846). Note: nearly all actives have a fitted effect of over 45% in size. To be noted: SARS-CoV-2 pseudovirus cell entry assay, luminescence; activity change, negative = inhibition: at 57.1 µM (top of the series) unless noted. An outline of the steps:
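Using luciferase-reporting pseudoviruses carrying Wuhan-Hu-1 spike, the screen tracks entry into stably ACE2-expressing cells over 48 hr. Activity is expressed relative to spike particles versus particles lacking any fusion protein.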

A short description of assay [8]: qHTS assay for small molecule agonists of retinoid X receptor alpha signaling (AID 588544).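 For activation: 0% = DMSO basal wells and 100% = reference agonist.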 To be noted: HEK293T RXRa-UAS-bla, beta-lactamase reporter, 18 h; 530 nm emission.
Assay [9] has as its target Retinoic acid receptor RXR-alpha (Homo sapiens) (UniProt P19793). The description is as above.
For assay [10], the target named is Thyroid hormone receptor beta (Homo sapiens) (UniProt P10828). The experiment in a line: qHTS assay for small molecule agonists of thyroid hormone receptor beta signaling (AID 588545). An outline of the steps: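 Agonist activity was read as beta-lactamase CCF4 fluorescence (405 ex, 460/530 em), scaled between DMSO (0%) and 10 nM T3 (100%), then Hill-fitted for EC50 and efficacy. HEK 293 TR-UAS-bla cells in 2% charcoal/dextran FBS medium were exposed 18 h at 37 C.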

Assay [11] is described as follows: qHTS assay for small molecule agonists of the antioxidant response element (ARE) signaling pathway (AID 651741; active = well fitted activation curve with a large enough effect in the signal ratio; the % refers to the signal ratio; note: potency is the fitted concentration of half-maximal effect; for activation: % of control where 0% means no effect). An outline of the steps:
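HepG2 ARE-bla reporter cells, 2,000/well; 5 h settle at 37 C/5% CO2; compound pin transfer (23 nL, DMSO); 16 h at 37 C; LiveBLAzer B/G FRET substrate, 2 h RT; fluorescence intensity read.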

Assay [12] deals with Glutathione peroxidase 1 (Homo sapiens) (UniProt P07203). The experiment in a line: Primary qHTS Assay for Inhibitors of Recombinant Selenoprotein Glutathione Peroxidase 1 (GPX1) (AID 1845191; active = well fitted curve in the direction sought with a large enough effect; an effect the other way counts as inactive or inconclusive; note: % is set by controls: 0 for no effect and ±100 for the full control effect; nearly all actives have a fitted effect of over 65% in size). An outline of the steps:
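GR-coupled readout: NADPH consumption tracked by fluorescence, ex 340/em 450 nm, at t=0 and after 15 min at RT. Final mix 10 nM GPX1, 1 mM GSH, 0.5 mM CHP, 0.5 mM NADPH, 100 nM GR, 0.01% BSA, following 30 min enzyme–compound preincubation.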

Assay [13] concerns the target Phospholipid hydroperoxide glutathione peroxidase GPX4 (Homo sapiens) (UniProt P36969). The experiment in a line: Primary qHTS Assay for Inhibitors of Recombinant Selenoprotein Glutathione Peroxidase 4 (GPX4) (AID 1845192; active = well fitted curve in the direction sought with a large enough effect; an effect the other way counts as inactive or inconclusive; note: % is set by controls: 0 for no effect and ±100 for the full control effect; nearly all actives have a fitted effect of over 65% in size). The gist of the method:
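Steps: GPX4 plus compound, 30 min RT; add GR/GSH/NADPH master mix; start with cumene hydroperoxide; read 340/450 nm fluorescence at 0 and 15 min. Finals were 200 nM GPX4, 1 mM GSH, 0.5 mM CHP, 0.5 mM NADPH, 100 nM GR.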

The target of assay [14] is Bile acid receptor (Homo sapiens) (UniProt Q96RI1). The experiment in a line: qHTS assay for small molecule agonists of farnesoid X receptor signaling (AID 588527).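 Note: 0% = vehicle basal and 100% = reference agonist.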 The conditions noted are these: HEK293T FXR-UAS-bla, beta-lactamase ratio, 16 h; stronger effect = higher value. An outline of the steps: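 Quantitative HTS used FXR-UAS-bla HEK293T cells with 16 h compound incubation at 37 C. EC50 values came from concentration-response curves normalized to chenodeoxycholic acid.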

The target in assay [15] is Nuclear receptor subfamily 1 group I member 3 (Homo sapiens) (UniProt Q14994). The experiment in a line: Primary qHTS for antagonist of constitutive androstane receptor (CAR) against the NCATS DSHEA and TCM libraries (AID 1794836; active = well fitted curve in the direction sought with a large enough effect; an effect the other way counts as inactive or inconclusive;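 note: HepG2 cells stably expressing hCAR with CYP2B6 luciferase reporter stimulated by CITCO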). An outline of the steps: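 HepG2-CYP2B6-hCAR cells, attached 5 h, given compounds plus CITCO agonist […], incubated 24 h at 37 C. Luciferase luminescence read, multiplexed with CellTiter-Fluor viability (Ex/Em 405/540 nm).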

A short description of assay [16]: KB-8-5-11 P-gp reporter qHTS against the NCATS DSHEA and TCM libraries (AID 1919977; active = well fitted curve in the direction sought with a large enough effect; an effect the other way counts as inactive or inconclusive; note: 0% is about no effect). The gist of the method:
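Viability of drug-resistant KB-8-5-11 cells is measured by CellTiter-Glo luminescence following roughly 72 h treatment at 37C. Substances were titrated, with bortezomib as intraplate control.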

Chain of Peroxisome proliferator-activated receptor delta (Homo sapiens) (Q03181 whole entry, looked up): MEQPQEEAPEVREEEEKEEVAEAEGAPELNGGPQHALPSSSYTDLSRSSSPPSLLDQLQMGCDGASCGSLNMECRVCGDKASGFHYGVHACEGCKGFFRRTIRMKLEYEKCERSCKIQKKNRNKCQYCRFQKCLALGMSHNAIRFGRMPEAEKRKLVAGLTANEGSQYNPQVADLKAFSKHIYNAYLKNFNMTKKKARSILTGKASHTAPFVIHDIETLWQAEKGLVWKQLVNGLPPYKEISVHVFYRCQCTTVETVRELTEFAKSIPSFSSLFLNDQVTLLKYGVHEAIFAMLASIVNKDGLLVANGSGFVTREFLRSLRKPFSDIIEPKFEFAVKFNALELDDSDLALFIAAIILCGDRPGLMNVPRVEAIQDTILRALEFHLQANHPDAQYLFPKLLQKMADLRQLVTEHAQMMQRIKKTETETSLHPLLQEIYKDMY
Chain of Glutathione peroxidase 1 (Homo sapiens) (P07203 whole entry, looked up): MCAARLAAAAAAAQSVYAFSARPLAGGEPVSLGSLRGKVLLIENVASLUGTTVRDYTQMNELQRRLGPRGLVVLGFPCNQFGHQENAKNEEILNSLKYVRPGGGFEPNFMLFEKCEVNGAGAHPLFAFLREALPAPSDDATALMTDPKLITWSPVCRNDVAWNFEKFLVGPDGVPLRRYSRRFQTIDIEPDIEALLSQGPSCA
Chain of Bile acid receptor (Homo sapiens) (Q96RI1 whole entry, looked up): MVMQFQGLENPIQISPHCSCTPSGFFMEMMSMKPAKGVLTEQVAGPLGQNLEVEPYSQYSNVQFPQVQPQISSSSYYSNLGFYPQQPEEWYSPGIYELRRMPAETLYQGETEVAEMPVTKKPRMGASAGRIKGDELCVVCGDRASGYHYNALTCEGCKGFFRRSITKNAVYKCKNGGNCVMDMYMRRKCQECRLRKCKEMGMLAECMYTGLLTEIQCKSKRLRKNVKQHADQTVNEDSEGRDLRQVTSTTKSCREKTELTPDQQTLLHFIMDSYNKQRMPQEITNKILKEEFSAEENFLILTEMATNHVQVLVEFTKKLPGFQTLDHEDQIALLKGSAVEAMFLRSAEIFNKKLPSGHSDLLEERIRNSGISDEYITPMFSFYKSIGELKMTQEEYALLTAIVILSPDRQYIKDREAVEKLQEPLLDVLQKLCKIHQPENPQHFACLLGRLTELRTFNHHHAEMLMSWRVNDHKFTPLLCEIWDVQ
Chain of Phospholipid hydroperoxide glutathione peroxidase GPX4 (Homo sapiens) (P36969 whole entry, looked up): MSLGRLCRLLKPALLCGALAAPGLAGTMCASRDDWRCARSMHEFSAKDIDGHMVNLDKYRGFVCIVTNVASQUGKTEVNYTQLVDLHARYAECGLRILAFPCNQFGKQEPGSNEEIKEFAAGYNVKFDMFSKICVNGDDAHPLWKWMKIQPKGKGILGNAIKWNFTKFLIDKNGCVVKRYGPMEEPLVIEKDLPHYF
Chain of Retinoic acid receptor RXR-alpha (Homo sapiens) (P19793 whole entry, looked up): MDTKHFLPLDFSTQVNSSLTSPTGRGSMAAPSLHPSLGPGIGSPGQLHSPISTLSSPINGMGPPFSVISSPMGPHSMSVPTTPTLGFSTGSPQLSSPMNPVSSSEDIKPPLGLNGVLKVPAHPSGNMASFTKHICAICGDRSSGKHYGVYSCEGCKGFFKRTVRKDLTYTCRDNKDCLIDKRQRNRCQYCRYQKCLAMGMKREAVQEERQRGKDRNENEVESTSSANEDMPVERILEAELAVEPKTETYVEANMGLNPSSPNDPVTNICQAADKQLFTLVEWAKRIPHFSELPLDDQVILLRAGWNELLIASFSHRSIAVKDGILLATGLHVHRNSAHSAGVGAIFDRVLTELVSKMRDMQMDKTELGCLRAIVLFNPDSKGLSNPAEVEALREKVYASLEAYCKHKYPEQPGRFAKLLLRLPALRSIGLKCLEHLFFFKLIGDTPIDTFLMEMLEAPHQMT
Chain of Nuclear receptor subfamily 1 group I member 3 (Homo sapiens) (Q14994 whole entry, looked up): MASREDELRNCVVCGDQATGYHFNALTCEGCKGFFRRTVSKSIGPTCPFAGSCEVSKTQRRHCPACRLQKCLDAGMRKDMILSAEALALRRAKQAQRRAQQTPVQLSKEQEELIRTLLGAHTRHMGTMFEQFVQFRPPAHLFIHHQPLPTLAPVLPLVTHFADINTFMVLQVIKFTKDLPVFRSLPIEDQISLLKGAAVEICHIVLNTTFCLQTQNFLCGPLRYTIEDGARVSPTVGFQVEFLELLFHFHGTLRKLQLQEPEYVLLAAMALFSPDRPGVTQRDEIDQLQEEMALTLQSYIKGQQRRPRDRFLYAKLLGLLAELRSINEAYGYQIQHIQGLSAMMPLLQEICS
Chain of Thyroid hormone receptor beta (Homo sapiens) (P10828 whole entry, looked up): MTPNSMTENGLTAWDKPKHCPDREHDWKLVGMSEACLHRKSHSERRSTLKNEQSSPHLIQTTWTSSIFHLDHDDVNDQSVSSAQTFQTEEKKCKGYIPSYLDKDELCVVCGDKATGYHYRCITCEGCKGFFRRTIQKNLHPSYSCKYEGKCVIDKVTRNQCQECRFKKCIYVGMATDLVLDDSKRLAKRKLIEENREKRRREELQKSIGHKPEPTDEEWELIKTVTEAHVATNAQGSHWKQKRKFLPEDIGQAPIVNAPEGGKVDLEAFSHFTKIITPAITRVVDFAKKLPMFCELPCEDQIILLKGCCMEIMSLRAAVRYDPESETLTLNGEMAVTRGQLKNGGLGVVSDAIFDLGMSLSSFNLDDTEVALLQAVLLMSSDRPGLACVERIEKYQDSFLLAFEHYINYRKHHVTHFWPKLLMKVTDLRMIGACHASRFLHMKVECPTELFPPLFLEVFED

Regarding `Cc1ccc(S(=O)(=O)O)cc1C`, the compound was called inactive in [1]. Moreover, the Potency result in assay [2], in [3], in assay [4], in assay [5] and in assay [6] was “inactive” throughout. In [7], the activity change, negative = inhibition is -10.6%.

For `Cc1cccc(O)c1`, the compound was called inactive in assay [1] and in assay [10]. Besides, the max response in [8] was -15.1%. In addition, the Potency result in assay [9], in assay [2], in assay [3], in [4], in assay [5] and in [6] was “inactive” each time. Moreover, the Potency in [11] was 355 µM (active) and inactive.

For `CC1(C)S[C@@H]2[C@H](NC(=O)COc3ccccc3)C(=O)N2[C@H]1C(=O)O`, the outcome in assay [1] was inactive. Further, the Potency result in assay [2], in assay [3], in [4], in assay [5] and in assay [6] was “inactive” throughout. In assay [7], the activity change, negative = inhibition is -8.38%.

Consider `CN[C@H]1C(=O)N[C@@H]2Cc3ccc(cc3)Oc3cc4cc(c3O[C@@H]3O[C@H](C(=O)O)[C@@H](O)[C@H](O)[C@H]3NC(=O)CCCCCCCCC(C)C)Oc3ccc(cc3Cl)[C@@H](O)[C@@H]3NC(=O)[C@H](NC(=O)[C@@H]4NC(=O)[C@@H](NC2=O)c2cc(cc(O)c2Cl)Oc2cc1ccc2O)c1ccc(O)c(c1)-c1c(O[C@H]2O[C@H](CO)[C@@H](O)[C@H](O)[C@@H]2O)cc(O)cc1[C@@H](C(=O)NCCCN(C)C)NC3=O`, for which the Potency result in [2], in assay [3], in [4] and in assay [5] was “inactive” each time. For the same compound, the activity change, negative = inhibition in assay [7] was found to be 0.0393% [at 27.1 µM].

On to `CCC(C)CCCCC(=O)NC(CCN)C(=O)NC(C(=O)NC(CCN)C(=O)NC1CCNC(=O)C(C(C)O)NC(=O)C(CCN)NC(=O)C(CCN)NC(=O)C(CC(C)C)NC(=O)C(Cc2ccccc2)NC(=O)C(CCN)NC1=O)C(C)O` (configuration not stated) ({Octanoyl(6-Me)}-[Dab]T[Dab][Dab][Dab]FL[Dab][Dab]T; lactam 4-C; configuration not given here), for which the Potency result in assay [2], in assay [3], in assay [4] and in assay [5] was “inactive” in each case. The activity change, negative = inhibition in [7] is -13.5% [at 27.1 µM].

As for `C=C/C=C/CC1=C(C)[C@H](OC(=O)[C@H]2[C@H](/C=C(\C)C(=O)OC)C2(C)C)CC1=O`, the Potency result in [2], in [3], in [4], in assay [5], in assay [6] and in assay [12] was “inactive” in each case. The Potency result in assay [13] was “inactive”.

In the case of `c1ccc2scnc2c1`, the outcome in assay [1] was inactive. Further, the Potency entry in assay [2], in assay [3], in assay [4], in assay [5] and in [6] was “inactive” in each case. Also, the activity change, negative = inhibition in [7] is -27.1%.

Consider `O=CCCCC=O`, for which, in [14], the activation was -2.56% (inactive). Moreover, in assay [1], the compound was classed as inactive. Moreover, the Potency entry in assay [2], in assay [3], in assay [4], in [5] and in assay [6] was “inactive” throughout.

Take `CC(C)=CCC/C(C)=C/C=C/C(C)=C/C=C/C(C)=C/C=C/C=C(C)/C=C/C=C(C)/C=C/C=C(\C)CCC=C(C)C`: the Potency result in [2], in [3], in [4], in assay [5], in assay [6] and in [15] was “inactive” in each case. Further, the Potency result in [16] is “inactive”.
